Measurements as given in PubChem BioAssay (NCI).
Compounds without any hit were thinned out: in the full panel of roughly 83,000, 20% have a hit.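 Note: values are percent growth. 100 is the growth of untreated cells, values between 100 and 0 indicate rising inhibition; between -100 and 0 indicates cell death.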 Activity calls are given as the source filed them. How the source made its calls: active means growth percent below 10; inactive means the rest.

Experiments:
Assay in all cases: NCI-60 one-dose screen, 48 h (100 = growth as untreated, 0 = no growth, -100 = all killed)
Conditions in all cases: 10 µM unless noted
SK-MEL-2 melanoma = system: SK-MEL-2 melanoma
EKVX NSCLC = system: EKVX NSCLC
SN12C renal = system: SN12C renal
UO-31 renal = system: UO-31 renal
TK-10 renal = system: TK-10 renal
ACHN renal = system: ACHN renal
CAKI-1 renal = system: CAKI-1 renal
A498 renal = system: A498 renal
CCRF-CEM leukemia = system: CCRF-CEM leukemia
SR leukemia = system: SR leukemia
RPMI-8226 leukemia = system: RPMI-8226 leukemia
OVCAR-8 ovarian = system: OVCAR-8 ovarian
OVCAR-5 ovarian = system: OVCAR-5 ovarian
OVCAR-4 ovarian = system: OVCAR-4 ovarian
SK-OV-3 ovarian = system: SK-OV-3 ovarian
IGROV1 ovarian = system: IGROV1 ovarian
OVCAR-3 ovarian = system: OVCAR-3 ovarian
HS 578T breast = system: HS 578T breast
NCI/ADR-RES ovarian = system: NCI/ADR-RES ovarian

Measured: growth

COc1cc2ncn3c(=O)c4c5c(sc4nc3c2cc1OC)CCCC5
inactive: SK-MEL-2 melanoma 91.4% | EKVX NSCLC 83.2% | SN12C renal 109% | UO-31 renal 95.7% | TK-10 renal 140% | ACHN renal 103% | CAKI-1 renal 92.5% | A498 renal 112% | CCRF-CEM leukemia 137% | SR leukemia 134% | RPMI-8226 leukemia 105% | OVCAR-8 ovarian 107% | OVCAR-5 ovarian 98.8% | OVCAR-4 ovarian 92.7% | SK-OV-3 ovarian 97.5% | IGROV1 ovarian 98.8% | OVCAR-3 ovarian 100% | HS 578T breast 94.7% | NCI/ADR-RES ovarian 96%

COc1cccc(-c2nn(-c3ccccc3)cc2-c2ccnc(NCCNC(=O)Nc3ccccc3)c2)c1
active: SR leukemia -10.6%
inactive: SK-MEL-2 melanoma 46.8% | EKVX NSCLC 71.1% | SN12C renal 54% | UO-31 renal 39% | TK-10 renal 73.8% | ACHN renal 68.9% | CAKI-1 renal 64.9% | A498 renal 43.8% | CCRF-CEM leukemia 54.7% | RPMI-8226 leukemia 39.5% | OVCAR-8 ovarian 38% | OVCAR-5 ovarian 92.4% | OVCAR-4 ovarian 53.9% | SK-OV-3 ovarian 58% | IGROV1 ovarian 65.4% | OVCAR-3 ovarian 55.8% | HS 578T breast 31.4% | NCI/ADR-RES ovarian 34.8%

Fc1ccc(CNc2c3ccccc3nc3ccccc23)cc1F
active: A498 renal 9.78%
inactive: SK-MEL-2 melanoma 89.4% | EKVX NSCLC 35.4% | SN12C renal 29.7% | UO-31 renal 15.6% | TK-10 renal 51.1% | ACHN renal 19.3% | CAKI-1 renal 25.3% | CCRF-CEM leukemia 41.5% | SR leukemia 17% | RPMI-8226 leukemia 26.9% | OVCAR-8 ovarian 32.1% | OVCAR-5 ovarian 44.6% | OVCAR-4 ovarian 35.4% | SK-OV-3 ovarian 55.7% | IGROV1 ovarian 22.8% | OVCAR-3 ovarian 68.9% | HS 578T breast 64.8% | NCI/ADR-RES ovarian 27.6%

c1c[nH]c(CNC2CCCCC2)c1
inactive: SK-MEL-2 melanoma 115% | EKVX NSCLC 108% | SN12C renal 107% | UO-31 renal 89.8% | TK-10 renal 120% | ACHN renal 98.1% | CAKI-1 renal 96.1% | A498 renal 91.3% | CCRF-CEM leukemia 96.6% | SR leukemia 144% | RPMI-8226 leukemia 103% | OVCAR-8 ovarian 102% | OVCAR-5 ovarian 101% | OVCAR-4 ovarian 111% | SK-OV-3 ovarian 102% | IGROV1 ovarian 107% | OVCAR-3 ovarian 98.1% | HS 578T breast 102% | NCI/ADR-RES ovarian 99.1%

CCN1CCN(c2cc(C)nc(NCc3cc(Nc4ccnc5cc(Cl)ccc45)ccc3F)n2)CC1
inactive: SK-MEL-2 melanoma 104% | EKVX NSCLC 59.6% | SN12C renal 64.3% | UO-31 renal 69.1% | TK-10 renal 99.8% | ACHN renal 34.9% | CAKI-1 renal 87.8% | A498 renal 36.2% | CCRF-CEM leukemia 16.6% | RPMI-8226 leukemia 74.4% | OVCAR-4 ovarian 50.5% | SK-OV-3 ovarian 87.5% | IGROV1 ovarian 59.1% | OVCAR-3 ovarian 101% | HS 578T breast 71.4% | NCI/ADR-RES ovarian 82.8%
active: SR leukemia -18.4%

CCCCn1c(=O)c2c(nc3n2CCCN3CCc2ccc(OCC(=O)NCCN(CC)CC)cc2)n(CCCC)c1=O
inactive: SK-MEL-2 melanoma 73.8% | EKVX NSCLC 70.5% | SN12C renal 64.6% | UO-31 renal 43.2% | TK-10 renal 71.7% | ACHN renal 78.3% | CAKI-1 renal 77.6% | CCRF-CEM leukemia 24.6% | RPMI-8226 leukemia 61.5% | OVCAR-8 ovarian 60.8% | OVCAR-5 ovarian 94% | OVCAR-4 ovarian 52.3% | SK-OV-3 ovarian 51.8% | IGROV1 ovarian 59.3% | OVCAR-3 ovarian 71.2% | HS 578T breast 20.8% | NCI/ADR-RES ovarian 60.7%
active: A498 renal 1.86% | SR leukemia -22%

COc1cccc(-c2nn(-c3ccccc3)cc2-c2ccnc(NCCCNC(=O)c3ccc(F)cc3)c2)c1
inactive: SK-MEL-2 melanoma 51.6% | EKVX NSCLC 44.5% | SN12C renal 62.6% | UO-31 renal 40.5% | TK-10 renal 57.8% | ACHN renal 71% | CAKI-1 renal 52.4% | A498 renal 31% | CCRF-CEM leukemia 38.6% | RPMI-8226 leukemia 38.2% | OVCAR-8 ovarian 45.9% | OVCAR-4 ovarian 42.1% | SK-OV-3 ovarian 48.2% | IGROV1 ovarian 47.5% | OVCAR-3 ovarian 37.7% | HS 578T breast 61.4% | NCI/ADR-RES ovarian 14.4%
active: SR leukemia -14.2%

COc1cc(N=Nc2ccc(N)cc2)c(OC)cc1N=Nc1ccccc1.[Cl][Zn][Cl]
inactive: SK-MEL-2 melanoma 112% | EKVX NSCLC 103% | SN12C renal 102% | UO-31 renal 53.1% | TK-10 renal 140% | ACHN renal 91.1% | CAKI-1 renal 75.1% | A498 renal 116% | CCRF-CEM leukemia 106% | SR leukemia 93.2% | RPMI-8226 leukemia 90.9% | OVCAR-8 ovarian 98.8% | OVCAR-5 ovarian 96.4% | OVCAR-4 ovarian 92.3% | SK-OV-3 ovarian 96.5% | IGROV1 ovarian 47.6% | OVCAR-3 ovarian 99.8% | HS 578T breast 107% | NCI/ADR-RES ovarian 95.8%

COc1ccc(-c2ccc3c(c2)sc2nc(-c4ccc(F)cc4)cn23)cc1
inactive: SK-MEL-2 melanoma 73.4% | EKVX NSCLC 82.6% | SN12C renal 87.9% | UO-31 renal 81% | TK-10 renal 75.6% | ACHN renal 92.9% | CAKI-1 renal 100% | A498 renal 76.8% | CCRF-CEM leukemia 98.8% | SR leukemia 93.4% | RPMI-8226 leukemia 76.7% | OVCAR-8 ovarian 68.5% | OVCAR-5 ovarian 70.7% | OVCAR-4 ovarian 73.6% | SK-OV-3 ovarian 84.2% | IGROV1 ovarian 100% | OVCAR-3 ovarian 88% | HS 578T breast 99.2% | NCI/ADR-RES ovarian 85.5%

CC(=O)n1c(-c2ccc(Cl)cc2)nc2c(c1=O)C(c1ccc(Cl)cc1)c1sc3c(Cl)cccc3c1O2 (stereo not drawn)
active: SK-MEL-2 melanoma 7.32% | SN12C renal -0.0627% | TK-10 renal -7.43% | CAKI-1 renal 7.82% | A498 renal 3.79% | CCRF-CEM leukemia -4.47% | SR leukemia -14.9% | RPMI-8226 leukemia 0.984% | OVCAR-5 ovarian -3.95% | SK-OV-3 ovarian -2.53% | OVCAR-3 ovarian -50.4% | HS 578T breast -9.23% | NCI/ADR-RES ovarian -17.2%
inactive: EKVX NSCLC 32.9% | UO-31 renal 15.6% | ACHN renal 23.4% | OVCAR-4 ovarian 17.3% | IGROV1 ovarian 13.2%

Cc1cc(Cl)nc(NCc2cc(Nc3ccnc4cc(Cl)ccc34)ccc2F)n1
active: SR leukemia -7.84% | OVCAR-4 ovarian 9.24%
inactive: SK-MEL-2 melanoma 77.1% | EKVX NSCLC 68.1% | SN12C renal 52.8% | UO-31 renal 44% | TK-10 renal 67.1% | ACHN renal 76.1% | CAKI-1 renal 75.3% | A498 renal 63.3% | CCRF-CEM leukemia 28.9% | RPMI-8226 leukemia 33.1% | OVCAR-8 ovarian 50.6% | SK-OV-3 ovarian 85.1% | IGROV1 ovarian 64.7% | OVCAR-3 ovarian 53.4% | HS 578T breast 66.7% | NCI/ADR-RES ovarian 50.3%

COC(=O)[C@]12CC[C@@H](C)[C@H](C)[C@@H]1C1=CC[C@@H]3[C@@]4(C)C(C=O)=C[C@@](C)(COC(C)=O)[C@@H]4[C@H](O)C[C@@]3(C)[C@]1(C)CC2
inactive: EKVX NSCLC 20% | A498 renal 28.3%
active: SK-MEL-2 melanoma -25.4% | SN12C renal -19.3% | UO-31 renal -26.2% | TK-10 renal -8.86% | ACHN renal -54.3% | CAKI-1 renal 1.42% | CCRF-CEM leukemia 1.74% | SR leukemia -26.2% | RPMI-8226 leukemia -17% | OVCAR-8 ovarian -0.958% | OVCAR-5 ovarian -28.3% | OVCAR-4 ovarian 9.81% | SK-OV-3 ovarian 6.14% | IGROV1 ovarian 2.81% | OVCAR-3 ovarian -85.7% | HS 578T breast -18.3% | NCI/ADR-RES ovarian 2.88%

NC(=S)Nc1cccc(O)c1
inactive: SK-MEL-2 melanoma 99.1% | EKVX NSCLC 93% | SN12C renal 95.9% | UO-31 renal 80% | TK-10 renal 91.8% | ACHN renal 90.3% | CAKI-1 renal 90% | A498 renal 115% | CCRF-CEM leukemia 103% | SR leukemia 82.4% | RPMI-8226 leukemia 88.5% | OVCAR-8 ovarian 94.2% | OVCAR-5 ovarian 96.3% | OVCAR-4 ovarian 107% | SK-OV-3 ovarian 101% | IGROV1 ovarian 98% | OVCAR-3 ovarian 110% | HS 578T breast 102% | NCI/ADR-RES ovarian 94.2%

C[n+]1cc2cc(C(N)=O)[nH]c3c(=N)c(Cl)c(N)c1c23
inactive: SK-MEL-2 melanoma 96.1% | EKVX NSCLC 101% | SN12C renal 53.6% | UO-31 renal 81.1% | TK-10 renal 73.9% | ACHN renal 39% | CAKI-1 renal 79.9% | A498 renal 71.9% | CCRF-CEM leukemia 37.6% | SR leukemia 37.6% | RPMI-8226 leukemia 73% | OVCAR-8 ovarian 43.1% | OVCAR-5 ovarian 62% | OVCAR-4 ovarian 73% | SK-OV-3 ovarian 60% | IGROV1 ovarian 65.1% | OVCAR-3 ovarian 63.1% | HS 578T breast 108% | NCI/ADR-RES ovarian 60%

FC(F)(F)c1cc(Nc2ccc3cc(OCCCN4CCOCC4)ccc3n2)ccc1Cl
inactive: SK-MEL-2 melanoma 46% | EKVX NSCLC 62.2% | SN12C renal 49.4% | UO-31 renal 27.6% | TK-10 renal 43.3% | ACHN renal 29.5% | CAKI-1 renal 86.1% | A498 renal 36.4% | OVCAR-8 ovarian 31.3% | OVCAR-5 ovarian 59.1% | SK-OV-3 ovarian 58.3% | IGROV1 ovarian 54.3% | OVCAR-3 ovarian 48.1% | NCI/ADR-RES ovarian 44.9%
active: CCRF-CEM leukemia 3.89% | SR leukemia -12.3% | RPMI-8226 leukemia 7.22% | HS 578T breast 6.22%

O=C(Nc1ccccc1Cl)Oc1ccc(-c2ccccc2)cc1
inactive: SK-MEL-2 melanoma 120% | EKVX NSCLC 98% | SN12C renal 98.9% | UO-31 renal 84.5% | TK-10 renal 118% | ACHN renal 101% | CAKI-1 renal 81.8% | A498 renal 167% | CCRF-CEM leukemia 120% | SR leukemia 133% | RPMI-8226 leukemia 94.2% | OVCAR-8 ovarian 103% | OVCAR-5 ovarian 98.9% | OVCAR-4 ovarian 103% | SK-OV-3 ovarian 121% | IGROV1 ovarian 108% | OVCAR-3 ovarian 150% | HS 578T breast 180% | NCI/ADR-RES ovarian 101%
